# In PubChem BioAssay (NCI):
# Compounds without any hit were thinned out: in the full panel of roughly 79,000, 15% have a hit. Values without a mark were called inactive. Activity calls are given as the source filed them. No stated cut-off is given here; in the data, active means growth inhibition above about 70%; inactive means the rest.
# Test: NCI Yeast Anticancer Drug Screen. Data for the cln2 rad14 strain (AID 165);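 further: 0% = growth equal to vehicle treated cultures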
# Conditions: S. cerevisiae cln2 rad14 strain, hits give high values
# Method: Growth inhibition of yeast strains with defined genetic alterations is measured as a screen for potential anti-cancer activity. Selected strains with alterations in DNA damage repair or cell cycle control were exposed to compounds and growth inhibition was measured relative to vehicle treated controls. The strain used in this assay is cln2 rad14
# [1] = at 5.0 µM (retest, dose inferred, filed as 0.5)
# [2] = at 50.0 µM (retest, dose inferred, filed as 5.0)
Compound,growth inhibition [1],growth inhibition [2],growth inhibition (at 50.0 µM)
CCOC(=O)c1cc2c(nc1NCc1ccc(OC)c(OC)c1)/C(=C/c1ccccc1)CCCC2,28%,84% (active),80.2% (active)
O=[N+]([O-])C1=Cc2ccccc2S(=O)(=O)CC1,-8%,83% (active),63.5%
O=[N+]([O-])c1ccc(/C(=C\c2ccccc2)Cn2ccnc2)cc1,89% (active),91% (active),64.8%
O=C1CC(O)C=C1Nc1ccc(Cl)cc1 (configuration not stated),-8%,-8%,98.5% (active)
Clc1ccc(C2=CCN3CC=C(c4ccc(Cl)cc4)C23)cc1,13%,5%,99.6% (active)
COc1cc(NCCCCCNC(C)C)c2ncc(C)c(C)c2c1,7%,20%,12.1%
Clc1ccc(CN2COc3c(cc(Cl)c4cccnc34)C2)cc1Cl,-11%,97% (active),44.4%
Cc1cc(O)ccc1N=Nc1ccccc1,-8%,99% (active),99.4% (active)
O=C(Nc1ccccc1-c1nn(CN2CCNCC2)c(=S)n(CN2CCNCC2)c1=O)C(F)(F)F,-4%,10%,68.1%
CCN(CC)CCOc1ccc(NC(=S)Nc2ccc(OCC(C)C)cc2)cc1,10%,53%,83.9% (active)
Cc1ccc(C(c2ccc(N(C)C)cc2)c2ccc(N(C)C)cc2)cc1,78% (active),69%,69%
O=C1C(Cl)=C(N2C(=O)CCC2=O)C(=O)c2ccccc21,94% (active),99% (active),89.4% (active)
O=C1CNCCCN2CCN(CCCNCC(=O)Nc3ccc(cc3)S(=O)(=O)c3ccc(cc3)NC(=O)CNCCCN3CCN(CCCNCC(=O)Nc4ccc(cc4)S(=O)(=O)c4ccc(cc4)N1)CC3)CC2,-5%,99% (active),96.8% (active)
CN(C)C(=O)/N=c1\ss/c(=N\C(=S)N(C)C)n1-c1ccccc1,-17%,29%,41.6%
